About 14,000 (4.5%) of roughly 310,000 compounds showed an effect of 50% or more. Effects have a minus sign here. The full list was thinned out, with strong results kept by preference.
biological target: human ether-à-go-go-related gene (hERG) potassium channel (human, UniProt Q12809); assay: primary screen, population patch clamp on CHO cells stably expressing hERG; higher = less effect of the substance
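Also: peak tail current of the secondary pulse compared with the same well before compound.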

Sequence of human ether-à-go-go-related gene (hERG) potassium channel (Q12809 whole entry, looked up): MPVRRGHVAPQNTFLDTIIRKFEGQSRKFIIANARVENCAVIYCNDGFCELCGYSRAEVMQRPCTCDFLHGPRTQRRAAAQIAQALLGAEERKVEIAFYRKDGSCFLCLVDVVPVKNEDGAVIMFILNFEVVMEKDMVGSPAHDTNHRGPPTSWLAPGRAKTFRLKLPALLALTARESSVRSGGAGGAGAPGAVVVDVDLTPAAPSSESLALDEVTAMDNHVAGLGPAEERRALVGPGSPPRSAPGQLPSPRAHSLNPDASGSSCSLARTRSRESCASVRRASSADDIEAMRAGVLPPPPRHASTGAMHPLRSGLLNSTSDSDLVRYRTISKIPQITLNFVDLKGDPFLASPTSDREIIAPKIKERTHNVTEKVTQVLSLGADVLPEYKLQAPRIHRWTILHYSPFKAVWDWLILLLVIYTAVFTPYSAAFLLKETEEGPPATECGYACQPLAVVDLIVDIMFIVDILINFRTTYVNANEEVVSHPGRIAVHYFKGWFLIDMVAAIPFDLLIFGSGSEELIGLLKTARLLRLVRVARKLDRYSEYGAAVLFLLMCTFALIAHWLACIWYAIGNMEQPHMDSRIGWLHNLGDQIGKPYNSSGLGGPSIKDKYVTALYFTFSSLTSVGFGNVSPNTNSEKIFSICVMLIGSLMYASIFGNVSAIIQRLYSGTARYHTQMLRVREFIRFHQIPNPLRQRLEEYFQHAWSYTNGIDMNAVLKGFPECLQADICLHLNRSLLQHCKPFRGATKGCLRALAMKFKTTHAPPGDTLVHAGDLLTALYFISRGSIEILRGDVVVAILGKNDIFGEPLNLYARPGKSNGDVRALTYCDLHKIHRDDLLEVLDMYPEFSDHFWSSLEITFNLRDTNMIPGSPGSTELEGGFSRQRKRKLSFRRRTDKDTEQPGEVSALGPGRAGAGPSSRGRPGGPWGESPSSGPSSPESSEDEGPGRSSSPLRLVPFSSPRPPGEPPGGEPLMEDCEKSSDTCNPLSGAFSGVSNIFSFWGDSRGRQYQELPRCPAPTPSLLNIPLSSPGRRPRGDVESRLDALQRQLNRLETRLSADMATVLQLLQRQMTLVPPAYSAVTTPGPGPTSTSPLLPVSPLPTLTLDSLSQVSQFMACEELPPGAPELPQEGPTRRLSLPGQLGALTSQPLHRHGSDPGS

Row | SMILES | hERG current change (%, negative = inhibition) at 10uM [%]
1 | O=C(OCC1CC(c2ccccc2)=NO1)c1ccc(Cl)cc1 (centres unmarked) | 18.6
2 | O=[N+]([O-])c1cc(S(=O)(=O)/N=C(/c2ccccc2)N2CCOCC2)ccc1Cl | -23.9
3 | Cc1cccc(NC(=O)Nc2ccccc2[N+](=O)[O-])n1 | 16.7
4 | CNC(=O)COc1coc(CN2CCN(c3ccc(OC)cc3)CC2)cc1=O | 1.11
5 | CCOC(=O)N1CCN(CC(O)COc2c(C)cccc2C)CC1.Cl (centres unmarked) | -15.7
6 | NC(=O)c1cc(S(=O)(=O)Nc2ccccc2)cs1 | 1.39
7 | CCn1c(SCC(=O)N/N=C/c2ccccc2OCC(=O)O)nnc1-c1ccccc1 | 5.58
8 | Cc1ccc(S(=O)(=O)NCCC(=O)N2CCCCCC2)cc1 | 1.86
9 | CN1CCN(C(=O)C2(NC(=O)NCc3ccccc3)CCCCC2)CC1 | 13.2
10 | O=C(Nc1nnc(-c2ccccc2F)s1)Nc1ccccc1F | 23.3
11 | CC/C(=N\NC(=S)Nc1ccc(OC)cc1)c1ccc(OC(F)F)cc1 | -4.32
12 | O=C(CSc1nc2ccc(NC(=O)C3CCCCC3)cc2s1)NCC1CCCO1 (centres unmarked) | 2.42
13 | O=C(CCS(=O)(=O)c1cccs1)N1CCCC1 | 3.18
14 | O=C1Nc2ccc(Br)cc2/C1=C/C(=O)c1ccc2c(c1)OCO2 | 9.53
15 | COC(=O)c1ccc(CN2CCCC(C(=O)c3ccccc3OC)C2)cc1 (centres unmarked) | -43.1
16 | C[C@H](NC(=O)N1C[C@H]2C[C@@H](C1)c1cccc(=O)n1C2)C(=O)Nc1cccc(F)c1 | 2.4
17 | CCc1ccc(NC(=O)Nc2cc(C(=O)NCC3CCCO3)ccc2N2CC3CC(C2)c2cccc(=O)n2C3)cc1 (centres unmarked) | -17.6
18 | CCOc1ccc(Br)cc1/C(C)=N\NC1=NCCN1.Cl | -48.6
19 | O=c1[nH]c(CN2CCN(c3ccccc3)CC2)nc2ccccc12 | 1.55
20 | N#Cc1ccc(S(=O)(=O)N2CCCN(c3ccc(C(F)(F)F)cn3)CC2)cc1 | -73.9
21 | COc1ccc(OC)c(CCNC(=O)C(C)n2nc(C)c3c(C)n(-c4ccc(C)cc4)nc3c2=O)c1 (centres unmarked) | -53.2
22 | O=C(CN1CCC(n2nnc3cc(C(F)(F)F)ccc32)CC1)Nc1ccc2c(c1)CCC2 | 1.83
23 | Cc1cc(=O)n2nc(N3CCC(C(=O)NCCc4ccc(Cl)cc4)CC3)sc2n1 | -54.5

Row | SMILES | hERG current change (%, negative = inhibition) at 10uM [%]
24 | OCC1CCCN(c2nc(CN3CCCCC3)nc3scc(-c4ccccc4)c23)C1 (centres unmarked) | -63.7
25 | C=CCn1c(=O)n(C(=O)OCC)c2cc(Br)ccc21 | -50.2
26 | O=C(c1cc(C2CC2)nn1-c1ccccc1)N1CCN(Cc2c(F)cccc2Cl)CC1 | -36.6
27 | COc1ccc2ncc(S(=O)(=O)c3ccccc3)c(N3CCN(c4ccccc4)CC3)c2c1 | -8.4
28 | Cc1ccccc1C(=O)Nc1ccccc1C(=O)NC1CC1 | 6.72
29 | Cc1ccc2nc3sc(C(=O)N4CCCc5ccccc54)c(N)c3cc2c1 | 2.69
30 | Cc1ccc2nc(N3CCN(CCO)CC3)nc(-c3ccccc3)c2c1 | -54.4
31 | COc1ccc(N(CC(O)CN2C(=O)NC(C)(C)C2=O)S(=O)(=O)c2ccc(C)cc2)cc1 (centres unmarked) | -11.6
32 | Cc1c(Cl)c([N+](=O)[O-])nn1CCCC(=O)Nc1cccc(O)c1 | -10.8
33 | CN(Cc1cccnc1)Cc1c(C(=O)N2CCc3ccccc3C2)nc2ccc(Cl)cn12 | -20.1
34 | Cc1ccc(-c2csc3nc[nH]c(=O)c23)cc1 | 6.88
35 | CCOC(=O)[C@H]1[C@H]2COc3cc(OC)ccc3[C@@H]2N2C(=O)CN(Cc3ccc(OC)cc3)C(=O)[C@@]12C | -1.96
36 | COc1ccc(C(CC(=O)N2CCC3(CC2)OCCO3)NS(=O)(=O)c2ccc(OC)cc2)cc1 (centres unmarked) | 7.14
37 | CC(=O)c1c(C(C)=O)c(C)n(NC(=O)c2ccncc2)c1C | 8.37
38 | CC(=O)Nc1ccc(NC(=O)CSc2nnc3ccc(-c4ccc(F)cc4)nn23)cc1 | 16.8
39 | CCN(CC)CCn1c(=S)[nH]c2cc3c(cc2c1=O)OCO3 | -24.2
40 | Cc1ccc2nc(NCCC(=O)O)nc(-c3ccccc3)c2c1 | 3.76
41 | O=C(NCCc1c[nH]c2ccccc12)C1CCN(S(=O)(=O)c2ccc(F)cc2)CC1 | -28.3
42 | Cc1cccc(C(=O)N2CCCCCC2)c1 | 2.61
43 | O=C(/C=C/c1ccco1)Nc1sc2c(c1C(=O)O)CCC2 | -2.95
44 | CCCC/C=C1\CCc2c([nH]c3ccccc23)C1=O | 10.1
45 | Cc1ccccc1C(=O)c1cccn1CC(=O)NCCCc1ccccc1 | 9.69
46 | COc1cc(CNCC2CCCO2)ccc1OCC(N)=O.Cl (centres unmarked) | 16.3

Row | SMILES | hERG current change (%, negative = inhibition) at 10uM [%]
47 | Cc1nn2c(NCCCn3ccnc3)cc(C(C)C)nc2c1-c1ccccc1 | -23.5
48 | CCOC(=O)c1cn(Cc2ccccc2)nc1-c1ccccc1 | -8.37
49 | CN(Cc1ccc(F)cc1)C(=O)c1cccc(OC2CCN(C3CCCC3)CC2)c1 | -61
50 | Cc1cccc(NC(=O)CSc2nnc(Cn3cnc4ccccc43)o2)c1 | -9.07
51 | C[C@]12CC[C@@H]3c4ccc(O)cc4CC[C@H]3[C@@H]1CC[C@@H]2OC(=O)CCC1CCCC1 | 14
52 | COc1cccc(Nc2cc(N3CCOCC3)c3nonc3c2[N+](=O)[O-])c1 | -8.87
53 | O=C(CSc1ccc2nnc(-c3ccccc3)n2n1)N1CCCc2ccccc21 | -62.7
54 | Cc1ccc(C(=O)COc2cc(O)c3c(=O)cc(-c4ccccc4)oc3c2)cc1 | 24.6
55 | CC(=O)c1ccc(NC(=O)CCc2nnc3ccc(NCc4ccco4)nn23)cc1 | 9.4
56 | O=C(CSc1ccc(Cl)cc1)N/N=C/c1ccc([N+](=O)[O-])o1 | -12.5
57 | O=C(COc1ccc(-n2cnnn2)cc1)Nc1cccc(Cl)c1Cl | 16.8
58 | Cc1cccn2c(=O)c3cc(C#N)c(=O)n(CCCN4CCOCC4)c3nc12 | -60.7
59 | Cc1ccc(S(=O)(=O)N[C@H](C(=O)N2CCC(C(=O)N[C@@H](CC(=O)O)C(=O)O)CC2)C(C)C)cc1 | 24.9
60 | Cc1ccc(N(CCC#N)C(=O)CSc2nnc3ccccn23)cc1 | -8.44
61 | CC(C)CC(=O)Nc1nc2c(c(=O)[nH]1)CCCC2 | 17.9
62 | COCCNc1nc(SCC(=O)N2CCN(c3ccccc3OC)CC2)nc2ccccc12 | -88.6
63 | CCOCc1c(C(=O)NC2CCCCCC2)oc2ccccc12 | 8.56
64 | O=C(N/N=C/c1ccc[nH]1)c1ccc(COc2cccc3cccnc23)cc1 | -58.3
65 | CN(CC1CCCN(CCc2ccc(Cl)cc2)C1)C(=O)c1ccc2nc[nH]c2c1 (centres unmarked) | -34.1
66 | CC1=NN(C(=O)c2ccc(Cl)cc2)C(O)(c2ccccc2)C1 (centres unmarked) | 22
67 | O=C1CC(NCc2ccc3c(c2)OCO3)C(=O)N1Cc1ccc2c(c1)OCO2 (centres unmarked) | -4.06
68 | COc1cc(C(=O)Nc2ccc(Br)cc2C(=O)c2ccccc2)cc(OC)c1OC | 12.4
69 | O=C(Nc1cccc(Cl)c1)OCc1cn(-c2ccccc2)nn1 | -52.6

Row | SMILES | hERG current change (%, negative = inhibition) at 10uM [%]
70 | Cc1ccsc1C(=O)C1CCCN(Cc2cnc(N3CCCC3)s2)C1 (centres unmarked) | -15.3
71 | Br.COc1ccc(-c2nc3n(c2C)CCC3)cc1 | -6.52
72 | COc1ccc(NC(=O)Cn2c(=O)c(C)nc3ccccc32)cc1Cl | -2.07
73 | O=C1CSC(c2cccs2)N1c1ccccc1 (centres unmarked) | 15
74 | Cn1c(=O)[nH]c(=O)c2c1ncn2CCCc1ccccc1 | 1.26
75 | Cc1cccc(C(=O)NN2C(=O)C3C(c4ccccc4)C=CC(c4ccccc4)C3C2=O)c1 (centres unmarked) | 3.83
76 | Cc1noc(C)c1COc1cccc(C(=O)OC(C)C(=O)Nc2c(C)n(C)n(-c3ccccc3)c2=O)c1 (centres unmarked) | 4.8
77 | COc1ccc(CNC(c2ccccc2)c2ccc(Cl)cc2)cc1 (centres unmarked) | 6.38
78 | C/C(=N\NC(=O)CNc1ccc(F)cc1)c1cc2ccccc2o1 | -26.6
79 | Cc1ccccc1NC(=O)CN1CCC(NC(=O)Nc2ccccc2)CC1 | -35.9
80 | Cc1ccc(OCc2nnc(NC(=O)c3ccco3)s2)cc1 | 6.86
81 | Cc1cc(C)c2c(c1)c(C)cc1nnc(SCC(=O)NCc3ccco3)n12 | -8.05
82 | CCOC(=O)N1CCN(C(=O)C2CC(=O)N(c3ccc(C)cc3)C2)CC1 (centres unmarked) | -47.9
83 | CN(CCOc1ccc(Cl)cc1)C(=O)C1CCN(C(=O)c2ccc(Cl)cc2)CC1 | -75.4
84 | COc1ccc(NC(=O)CSc2ccc3nnc(-c4cccnc4)n3n2)cc1OC | 1.17
85 | N/C(=N\O)c1ccc([N+](=O)[O-])s1 | 11
86 | CCOC(=O)N1CCC(N2CCN(Cc3ccc(F)c(F)c3)C(CCO)C2)CC1 (centres unmarked) | -44.7
87 | COc1cccc(NS(=O)(=O)c2c(C)n(C)c(=O)n(C)c2=O)c1 | -19.9
88 | CCCCCC(=O)N1CC2(CC(c3cccc(NC(=O)c4ccccc4)c3)=NO2)C[C@@H]1C(N)=O (some centres unmarked) | -54.6
89 | Cl.Cn1c(=N)n(CC(O)c2cccc3ccccc23)c2ccccc21 (centres unmarked) | -67
